Experimental data from PubChem BioAssay (NCATS).
Values joined by “and” are separate entries in the source; they are usually repeats but may differ in a detail not shown here. Identical values can stand only once. Records with an inconclusive call do not appear. Active and inactive are the calls of the source. Unless noted, calls follow the shape of the dose curve; as a rule, active = well fitted curve in the direction sought with a large enough effect; inconclusive = small, poorly fitted or top-dose-only effect, or another doubt; inactive = no such curve, though single readings can be large; an effect the other way counts as inactive or inconclusive.

Assays:
[1] = target: Cellular tumor antigen p53 (Homo sapiens) (UniProt P04637); experiment: Primary qHTS for small molecule compounds that upregulate eGFP-tagged delta133p53alpha (in N-terminal) cells. (AID 2060322); settings: NCI-H358 eGFP-delta133p53alpha fluorescence, 24 h; activation: stronger effect = higher value;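 also: cells pre-induced with doxycycline then dosed without doxycycline; series mostly up to about 56 µM; 0% = DMSO vehicle and 100% = reference activator; nearly all actives have a fitted effect of over 75% in size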
Summary of the method: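 NCI-H358 cells pre-induced 24 h with 10 ng/ml doxycycline for eGFP-delta133p53alpha, plated dox-free and exposed 24 h at 37C to titrated compounds. Fixed, Hoechst-stained; gated GFP peak intensity by laser scanning cytometry, normalized to DMSO (0%) and 57.5 uM 5-azacytidine (100%).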

[2] = target: Cellular tumor antigen p53 (Homo sapiens) (UniProt P04637); experiment: Primary qHTS for small molecule compounds that upregulate eGFP-tagged delta133p53alpha (in C-terminal) cells. (AID 2060324);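 also: 0% = DMSO wells and 100% = 57.5 µM 5-azacytidine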
Summary of the method: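 Readout: filtered GFP peak intensity of gated cells (laser scanning cytometer), normalized plate-wise to intraplate controls, DMSO wells = 0% activity. Cells: NCI-H358 D133p53a-eGFP, dox 100 ng/ml 24 h beforehand, then compound 24 h, 37 °C.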

[3] = target: Aldehyde dehydrogenase, mitochondrial (Homo sapiens) (UniProt P05091); experiment: qHTS for Inhibitors of the Aldehyde Dehydrogenase Family (ALDH2) Validation screens (AID 2061302; active = well fitted inhibition curve with a large enough effect; title and protocol of this record describe different tests;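 also: plate controls were DMSO vehicle for no effect and maximal DPI positive control response for full effect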)
[4] = target: Retinaldehyde dehydrogenase 3 (Homo sapiens) (UniProt P47895); experiment: qHTS for Inhibitors of the Aldehyde Dehydrogenase Family (ALDH1A3) Validation screen (AID 2061312); also: % is scaled to controls: 0 for no effect and ±100 for the full control effect; nearly all actives have a fitted effect of over 45% in size

Chain of Cellular tumor antigen p53 (Homo sapiens) (P04637 whole entry, looked up): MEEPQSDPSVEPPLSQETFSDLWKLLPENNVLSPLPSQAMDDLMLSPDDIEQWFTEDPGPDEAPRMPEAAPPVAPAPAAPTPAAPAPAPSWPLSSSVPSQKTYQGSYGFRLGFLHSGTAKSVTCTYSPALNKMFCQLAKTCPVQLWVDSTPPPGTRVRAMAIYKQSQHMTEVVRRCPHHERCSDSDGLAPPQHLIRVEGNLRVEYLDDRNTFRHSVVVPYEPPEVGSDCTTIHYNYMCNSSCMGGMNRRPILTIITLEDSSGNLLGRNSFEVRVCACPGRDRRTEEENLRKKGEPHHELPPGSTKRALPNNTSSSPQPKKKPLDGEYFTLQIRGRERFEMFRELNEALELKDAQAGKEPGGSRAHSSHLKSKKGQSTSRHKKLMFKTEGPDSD

CC(=O)N[C@@H](Cc1c[nH]c2ccccc12)C(=O)OCc1cc(C(F)(F)F)cc(C(F)(F)F)c1
inactive: activation [1] -29.2% | Potency [2] | Potency [3] | Potency [4]

CN1C2CCC1CC(OC(=O)c1c[nH]c3ccccc13)C2 (centres undefined)
inactive: activation [1] -37.1% | Potency [2] | Potency [3] | Potency [4]

CO/N=C(\C(=O)N[C@@H]1C(=O)N2C(C(=O)O)=C(COC(C)=O)CS[C@H]12)c1csc(N)n1
inactive: activation [1] 2.44% | Potency [2] | Potency [3] | Potency [4]

O=C(O)c1cc(=O)cc(C(=O)O)[nH]1
inactive: activation [1] -16.3% | Potency [2] | Potency [3] | Potency [4]

CNCC[C@H](Oc1ccc(C(F)(F)F)cc1)c1ccccc1
inactive: activation [1] -46.5% | Potency [2] | Potency [3] | Potency [4]

CCN(CC)CCCCCCCCOC(=O)c1cc(OC)c(OC)c(OC)c1
inactive: activation [1] -40.3% | Potency [2] | Potency [3] | Potency [4]

CN(C)c1nc(N)c(C(=O)N=C(N)N)nc1Cl
inactive: activation [1] -52.6% | Potency [2] | Potency [3] | Potency [4]

OC1(c2ccc(Cl)cc2)CCN(Cc2c[nH]c3ccccc23)CC1
inactive: activation [1] -4.41% | Potency [2] | Potency [3] | Potency [4]

CC1CNCCN1S(=O)(=O)c1cccc2cnccc12 (centres undefined)
inactive: activation [1] -28.4% | Potency [2] | Potency [3] | Potency [4]

Nc1nc2c(ncn2[C@@H]2O[C@H](CO)[C@@H](O)[C@@H]2O)c(=O)[nH]1
inactive: activation [1] -6.66% | Potency [2] | Potency [3] | Potency [4]

O=C(O)CC1CCCc2ccccc2C1O (centres undefined)
inactive: activation [1] 5.92% | Potency [2] | Potency [3] | Potency [4]

CCN(CC)CC(=O)Nc1c(C)cccc1C
inactive: activation [1] -3.35% and -7.58% | Potency [2] | Potency [3] | Potency [4]

Cc1ccc([N+](=O)[O-])cc1S(=O)(=O)N(C)C
inactive: activation [1] -2.98% | Potency [2] | Potency [3] | Potency [4]

O=c1[nH]c2cc(C(F)(F)F)ccc2n1-c1cc(C(F)(F)F)ccc1O
inactive: activation [1] -56.6% | Potency [2] | Potency [3] | Potency [4]

OC[C@H]1O[C@H](n2cnc3c(N[C@H]4CCC[C@@H]4O)ncnc32)[C@H](O)[C@@H]1O
inactive: activation [1] -36% | Potency [2] | Potency [3] | Potency [4]

OC[C@H]1O[C@@H](n2cnc3cncnc32)[C@H](O)[C@@H]1O
inactive: activation [1] -14.1% | Potency [2] | Potency [3] | Potency [4]

CC(N)(Cc1ccc(O)cc1)C(=O)O (centres undefined)
inactive: activation [1] -18.1% | Potency [2] | Potency [3] | Potency [4]

Nc1nc(Nc2ccccc2)nc2c1ncn2[C@@H]1O[C@H](CO)[C@@H](O)[C@H]1O
inactive: activation [1] 8.56% | Potency [2] | Potency [3] | Potency [4]

CN1CCc2cc(Cl)c(O)cc2[C@@H](c2ccccc2)C1
inactive: activation [1] -19.2% | Potency [2] | Potency [3] | Potency [4]

Nc1ccn([C@H]2CC[C@@H](CO)O2)c(=O)n1
inactive: activation [1] 32.8% and -1.67% and -29% | Potency [2] | Potency [3] | Potency [4]

O=C(O)C1CN(CCCP(=O)(O)O)CCN1 (centres undefined)
inactive: activation [1] -32.5% | Potency [2] | Potency [3] | Potency [4]
